Experimental data from PubChem BioAssay AID1159580 (chemical genetic matrix, 2015).
Among all 5,500 compounds or so, about 2,000 (36%) were called active. Not shown: some 18% with an inconclusive outcome. Rule as the data show it: active = normalized growth mostly below about 0.91 (no sharp cut-off); inconclusive = no clear call, values can overlap the other calls; inactive = mostly above about 0.92. The list shows a part of the results.

Assay: chemical genetic growth profiling, strain panel (AID 1159580);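 also: tested at 20 µM; growth read once vehicle control cultures reached saturation at 30 °C; 1 = growth at the plate median or of vehicle wells; lower values mean less growth of the strain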
Settings: S. cerevisiae deletion strains, growth OD
[1] = locus YDL101C, strain DUN1, stronger effect = lower value
[2] = locus YHR030C, strain SLT2, stronger effect = lower value
[3] = locus YHR079C, strain IRE1, stronger effect = lower value
[4] = locus YJL095W, strain BCK1, stronger effect = lower value
[5] = locus YJR066W, strain TOR1, stronger effect = lower value
[6] = locus YLR113W, strain HOG1, stronger effect = lower value
[7] = locus YNL183C, strain NPR1, stronger effect = lower value
[8] = locus YOR231W, strain MKK1, stronger effect = lower value
[9] = locus YPL256C, strain CLN2, stronger effect = lower value

Measured: normalized growth

O=C(Nc1ccccc1C(=O)O)OCC1c2ccccc2-c2ccccc21
active: [2] 0.366 | locus YHR082C, strain KSP1, stronger effect = lower value 0.591 | locus YKL048C, strain ELM1, stronger effect = lower value 0.799 | [6] 0.8 | locus YOR061W, strain CKA2, stronger effect = lower value 0.553 | [9] 0.808
inactive: locus YAR019C, strain CDC15, stronger effect = lower value 0.993 | locus YBL105C, strain PKC1, stronger effect = lower value 0.989 | locus YBR135W, strain CKS1, stronger effect = lower value 0.978 | locus YBR136W, strain MEC1, stronger effect = lower value 0.987 | locus YBR160W, strain CDC28, stronger effect = lower value 0.981 | locus YDL017W, strain CDC7, stronger effect = lower value 0.986 | locus YDL028C, strain MPS1, stronger effect = lower value 0.987 | [1] 0.988 | locus YDL108W, strain KIN28, stronger effect = lower value 0.984 | locus YDL132W, strain cdc53, stronger effect = lower value 0.985 | locus YDL214C, strain PRR2, stronger effect = lower value 0.884 | locus YDR052C, strain DBF4, stronger effect = lower value 0.983 | locus YDR054C, strain cdc34, stronger effect = lower value 0.99 | locus YDR226W, strain ADK1, stronger effect = lower value 0.982 | locus YDR477W, strain SNF1, stronger effect = lower value 0.859 | locus YER123W, strain YCK3, stronger effect = lower value 0.839 | locus YER133W, strain GLC7, stronger effect = lower value 0.901 | locus YFL009W, strain cdc4, stronger effect = lower value 0.986 | locus YFL029C, strain CAK1, stronger effect = lower value 0.992 | locus YFR003C, strain YPI1, stronger effect = lower value 0.985 | locus YFR019W, strain FAB1, stronger effect = lower value 0.803 | locus YFR028C, strain CDC14, stronger effect = lower value 0.979 | locus YGR040W, strain KSS1, stronger effect = lower value 0.857 | locus YGR052W, strain FMP48, stronger effect = lower value 0.701 | locus YGR092W, strain DBF2, stronger effect = lower value 0.683 | [3] 0.793 | locus YHR205W, strain SCH9, stronger effect = lower value 0.746 | locus YIL147C, strain SLN1, stronger effect = lower value 0.986 | [4] 0.665 | locus YJL128C, strain PBS2, stronger effect = lower value 0.927 | locus YJL157C, strain FAR1, stronger effect = lower value 0.893 | locus YJR016C, strain ILV3, stronger effect = lower value 0.99 | locus YJR066W, strain TOR1 (second series), stronger effect = lower value 0.826 | [5] 0.709 | locus YKL067W, strain YNK1, stronger effect = lower value 0.866 | locus YKL101W, strain HSL1, stronger effect = lower value 0.72 | locus YKL193C, strain SDS22, stronger effect = lower value 0.987 | locus YKL203C, strain TOR2, stronger effect = lower value 0.883 | locus YLR133W, strain CKI1, stronger effect = lower value 0.78 | locus YLR403W, strain SFP1, stronger effect = lower value 0.795 | locus YML070W, strain DAK1, stronger effect = lower value 0.842 | locus YMR001C, strain CDC5, stronger effect = lower value 0.986 | locus YMR205C, strain PFK2 (second series), stronger effect = lower value 0.853 | locus YMR277W, strain FCP1, stronger effect = lower value 0.989 | locus YNL006W, strain LST8, stronger effect = lower value 0.978 | locus YNL020C, strain ARK1, stronger effect = lower value 0.728 | locus YNL161W, strain CBK1, stronger effect = lower value 0.983 | [7] 0.742 | locus YNL207W, strain RIO2, stronger effect = lower value 0.992 | locus YNL222W, strain SSU72, stronger effect = lower value 0.985 | locus YNL307C, strain MCK1 (second series), stronger effect = lower value 0.703 | locus YOL078W, strain AVO1, stronger effect = lower value 0.977 | locus YOL136C, strain PFK27, stronger effect = lower value 0.805 | locus YOR119C, strain RIO1, stronger effect = lower value 0.927 | [8] 0.818 | locus YOR329C, strain SCD5, stronger effect = lower value 0.993 | locus YPL031C, strain PHO85, stronger effect = lower value 0.827 | locus YPL153C, strain RAD53, stronger effect = lower value 0.855 | locus YPL204W, strain HRR25, stronger effect = lower value 0.797 | locus YPL209C, strain IPL1, stronger effect = lower value 0.984 | locus YPR025C, strain CCL1, stronger effect = lower value 0.991 | locus YPR106W, strain ISR1, stronger effect = lower value 0.977 | locus YPR111W, strain DBF20, stronger effect = lower value 0.96 | strain NNK1, stronger effect = lower value 0.987 | strain TSCII, stronger effect = lower value 0.99

O=C(NCCCCO)OCC1c2ccccc2-c2ccccc21
inactive: locus YAL013W, strain DEP1, stronger effect = lower value 1 | locus YBR229C, strain ROT2, stronger effect = lower value 0.997 | [1] 1 | locus YDR150W, strain NUM1, stronger effect = lower value 0.986 | locus YEL061C, strain CIN8, stronger effect = lower value 0.985 | locus YGR078C, strain PAC10, stronger effect = lower value 0.991 | locus YGR229C, strain SMI1, stronger effect = lower value 0.987 | [2] 0.867 | locus YHR087W, strain rtc3, stronger effect = lower value 0.987 | locus YJR043C, strain POL32, stronger effect = lower value 0.989 | locus YJR075W, strain HOC1, stronger effect = lower value 1.01 | locus YLR039C, strain RIC1, stronger effect = lower value 1.02 | locus YLR058C, strain SHM2 (second series), stronger effect = lower value 0.98 | locus YLR085C, strain ARP6, stronger effect = lower value 0.886 | locus YLR262C, strain YPT6, stronger effect = lower value 1.02 | locus YML094W, strain GIM5, stronger effect = lower value 0.955 | locus YMR219W, strain ESC1, stronger effect = lower value 0.995 | locus YMR263W, strain SAP30, stronger effect = lower value 0.959 | locus YMR307W, strain GAS1, stronger effect = lower value 0.812 | locus YNL153C, strain GIM3, stronger effect = lower value 0.983 | locus YNL298W, strain CLA4 (second series), stronger effect = lower value 0.929 | locus YNL322C, strain KRE1, stronger effect = lower value 1 | locus YNR030W, strain Alg12, stronger effect = lower value 0.963 | locus YPL055C, strain LGE1, stronger effect = lower value 0.953 | locus YPL241C, strain CIN2, stronger effect = lower value 0.937 | locus YPR135W, strain CTF4, stronger effect = lower value 0.959

CC(C)C[C@@H](NC(=O)OCC1c2ccccc2-c2ccccc21)C(=O)O
inactive: locus YAL021C, strain ccr4, stronger effect = lower value 0.988 | locus YAL026C, strain drs2, stronger effect = lower value 0.982 | locus YAL030W, strain snc1, stronger effect = lower value 0.991 | locus YBL061C, strain skt5, stronger effect = lower value 1.01 | locus YBR009C, strain hhf1, stronger effect = lower value 1.01 | locus YBR023C, strain chs3, stronger effect = lower value 1 | locus YBR171W, strain sec66, stronger effect = lower value 1 | locus YBR231C, strain swc5, stronger effect = lower value 1.01 | locus YBR279W, strain paf1, stronger effect = lower value 0.998 | locus YCL011C, strain gbp2, stronger effect = lower value 0.993 | locus YCL016C, strain dcc1, stronger effect = lower value 0.983 | locus YCL061C, strain MRC1, stronger effect = lower value 1 | locus YCL069W, strain vba3, stronger effect = lower value 0.995 | locus YCR088W, strain abp1, stronger effect = lower value 0.992 | locus YDL005C, strain med2, stronger effect = lower value 0.986 | locus YDL040C, strain nat1, stronger effect = lower value 0.985 | locus YDR001C, strain nth1, stronger effect = lower value 0.977 | locus YDR069C, strain doa4, stronger effect = lower value 0.993 | locus YDR137W, strain rgp1, stronger effect = lower value 0.962 | locus YDR159W, strain sac3, stronger effect = lower value 1.04 | locus YDR195W, strain ref2 0.945 | locus YDR297W, strain sur2, stronger effect = lower value 1 | locus YDR334W, strain swr1, stronger effect = lower value 0.988 | locus YDR335W, strain msn5, stronger effect = lower value 0.991 | locus YDR392W, strain spt3, stronger effect = lower value 0.955 | locus YEL003W, strain gim4, stronger effect = lower value 0.999 | locus YEL037C, strain rad23, stronger effect = lower value 0.998 | locus YEL061C, strain CIN8 (second series), stronger effect = lower value 0.997 | locus YER015W, strain faa2, stronger effect = lower value 0.997 | locus YER016W, strain bim1, stronger effect = lower value 0.993 | locus YER111C, strain swi4, stronger effect = lower value 1 | locus YER155C, strain BEM2 (second series), stronger effect = lower value 1.02 | locus YFR010W, strain ubp6, stronger effect = lower value 0.991 | locus YGL167C, strain pmr1, stronger effect = lower value 0.999 | locus YGL173C, strain kem1, stronger effect = lower value 1 | locus YGL227W, strain vid30, stronger effect = lower value 0.996 | locus YGL240W, strain doc1, stronger effect = lower value 1.01 | locus YGL253W, strain hxk2, stronger effect = lower value 1 | locus YHR013C, strain ard1, stronger effect = lower value 0.998 | locus YHR027C, strain rpn1, stronger effect = lower value 0.984 | [2] 0.966 | [3] 0.976 | locus YHR142W, strain chs7, stronger effect = lower value 0.996 | locus YJL092W, strain hpr5, stronger effect = lower value 1 | locus YJL095W, strain BCK1 (second series), stronger effect = lower value 0.999 | [4] 0.98 | locus YJL115W, strain asf1, stronger effect = lower value 0.979 | locus YJL129C, strain trk1, stronger effect = lower value 1 | locus YJL154C, strain vps35, stronger effect = lower value 0.986 | locus YJL164C, strain tpk1, stronger effect = lower value 0.971 | locus YJL166W, strain qcr8, stronger effect = lower value 1 | locus YJL187C, strain SWE1, stronger effect = lower value 0.996 | [5] 0.89 | locus YKL160W, strain elf1, stronger effect = lower value 0.99 | locus YKR026C, strain gcn3, stronger effect = lower value 1 | locus YKR091W, strain srl3, stronger effect = lower value 0.981 | locus YLL001W, strain dnm1, stronger effect = lower value 0.974 | locus YLL026W, stronger effect = lower value 0.992 | locus YLL041C, strain sdh2, stronger effect = lower value 1 | locus YLR027C, strain aat2, stronger effect = lower value 1 | [6] 0.888 | locus YLR221C, strain rsa3, stronger effect = lower value 1.03 | locus YLR258W, strain gsy2, stronger effect = lower value 1 | locus YLR262C, strain YPT6 (second series), stronger effect = lower value 0.949 | locus YLR320W, strain mms22, stronger effect = lower value 1.02 | locus YLR342W, strain FKS1, stronger effect = lower value 0.99 | locus YLR357W, strain rsc2, stronger effect = lower value 0.97 | locus YLR370C, strain arc18, stronger effect = lower value 1.01 | locus YLR384C, strain iki3, stronger effect = lower value 0.991 | locus YML120C, strain ndi1, stronger effect = lower value 0.994 | locus YMR058W, strain fet3, stronger effect = lower value 0.991 | locus YMR125W, strain sto1, stronger effect = lower value 0.965 | locus YMR129W, stronger effect = lower value 0.998 | locus YMR205C, strain PFK2, stronger effect = lower value 0.973 | locus YMR231W, strain pep5, stronger effect = lower value 0.971 | locus YNL071W, strain lat1, stronger effect = lower value 0.995 | [7] 0.888 | locus YNL209W, strain ssb2, stronger effect = lower value 0.997 | locus YNL248C, strain rpa49, stronger effect = lower value 0.978 | locus YNL322C, strain KRE1 (second series), stronger effect = lower value 1 | locus YNR049C, strain mso1, stronger effect = lower value 0.998 | locus YOR001W, strain rrp6, stronger effect = lower value 1.01 | locus YOR070C, strain gyp1, stronger effect = lower value 0.991 | locus YOR080W, strain dia2, stronger effect = lower value 1.01 | locus YOR083W, strain WHI5, stronger effect = lower value 0.986 | locus YOR106W, strain vam3, stronger effect = lower value 0.963 | [8] 0.949 | locus YOR265W, strain rbl2, stronger effect = lower value 1 | locus YOR270C, strain vph1, stronger effect = lower value 0.954 | locus YOR290C, strain snf2, stronger effect = lower value 0.956 | locus YPL051W, strain arl3, stronger effect = lower value 1.01 | locus YPL078C, strain atp4, stronger effect = lower value 0.979 | locus YPL106C, strain sse1, stronger effect = lower value 1.02 | locus YPL240C, strain hsp82, stronger effect = lower value 1.01 | [9] 0.945
